# A selection: hits, their analogues and other compounds. The true share with any hit is near 3.4%.
# GPR151 ag: activators of human GPR151, primary screen, cell-based, PathHunter beta-arrestin, luminescence; G-protein coupled receptor 151 (Homo sapiens), Q8TDV0; PathHunter beta-arrestin GPR151 cells; activation, % at 11.2 µM; 650,000 compounds, 1% hits; AID 1508602, 2020; in the data active means activation above about 4.9%
# MITF primary: MITF inhibitors, primary screen, biochemical, AlphaScreen, human | inhibition, % at 2.6 µM | Microphthalmia-associated transcription factor (Homo sapiens), O75030 | 650,000 compounds, 0.91% hits | AlphaScreen MITF homodimerization, bead proximity signal | AID 1259374, 2018; in the data active means inhibition above about 50%
# Target sequence (O75030 whole entry, looked up): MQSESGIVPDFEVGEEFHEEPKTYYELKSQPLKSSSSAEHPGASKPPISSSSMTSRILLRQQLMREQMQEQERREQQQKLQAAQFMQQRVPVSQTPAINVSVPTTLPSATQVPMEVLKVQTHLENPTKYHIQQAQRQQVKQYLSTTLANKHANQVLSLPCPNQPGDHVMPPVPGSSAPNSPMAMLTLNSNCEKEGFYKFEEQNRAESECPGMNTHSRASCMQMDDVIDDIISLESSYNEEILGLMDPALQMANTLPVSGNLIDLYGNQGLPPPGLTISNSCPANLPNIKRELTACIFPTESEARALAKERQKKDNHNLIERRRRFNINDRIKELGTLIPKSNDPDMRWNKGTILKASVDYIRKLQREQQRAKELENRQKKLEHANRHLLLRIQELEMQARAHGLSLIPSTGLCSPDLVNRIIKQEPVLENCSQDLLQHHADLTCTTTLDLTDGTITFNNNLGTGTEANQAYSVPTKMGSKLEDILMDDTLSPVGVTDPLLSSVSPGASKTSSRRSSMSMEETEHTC
# FBW7 act: FBW7 E3 ligase activators, primary screen, biochemical, AlphaScreen, human; F-box/WD repeat-containing protein 7 (Homo sapiens), Q969H0; AlphaScreen FBW7–phospho-cyclin E peptide binding, activator screen; normalized activity (activation), % at 26.1 µM; 650,000 compounds, 0.13% hits; AID 1259310, 2017; in the data active means normalized activity above about 1.9%;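 further: purified mutant Fbw7 with reduced substrate affinity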
# TEAD-YAP inh: TEAD-YAP interaction inhibition, primary screen, TEAD-YAP interaction inhibitor project, luminescence, HEK-TIYL cells. TEAD-Gal4/YAP UAS-luciferase luminescence. inhibition, % at 9.12 µM. 640,000 compounds, 1.4% hits. AID 1259422, 2018; in the data active means inhibition above about 32%
# Numbers stand for hits; – = inactive.
SMILES,GPR151 ag,MITF primary,FBW7 act,TEAD-YAP inh
O=S(=O)(c1ccc(Cl)s1)N1CCc2ccccc2C1,–,–,–,40.9
CCOC(=O)c1c(NC(C)=O)sc(C(C)=O)c1-c1ccccc1,–,–,–,–
COc1ccc2c(c1)CC(C(=O)Nc1ccc(-c3cn[nH]n3)cc1)CO2 (configuration not stated),–,–,5.9,–
Nc1nccc(-c2ccc3nc(C4COc5ccc(C(=O)NC6CCCC6)cc5C4)[nH]c3c2)n1 (configuration not stated),–,–,2.4,–
COC(=O)c1ccc(C)c(NS(=O)(=O)c2ccc([N+](=O)[O-])cc2)c1,–,–,–,–
Cc1ccccc1NC(=O)NC1(C(=O)NCCN2CCOCC2)CCCCC1,–,–,–,–
CNC(=O)C(C)n1c(C)c2cnn(-c3ccccc3)c(=O)c2c1C (configuration not stated),–,–,–,–
Cc1ccc(-c2nc(NCC3COc4ccccc4O3)c3ccccc3n2)cc1 (configuration not stated),–,–,–,–
O=C(O)c1cc(NC(=O)c2ccc(Cl)cc2Cl)cc(C(=O)O)c1,–,–,–,–
Cc1cc(C)cc(NC(=O)Cn2nnc(C(=O)Nc3ccc(F)c(Cl)c3)c2N)c1,–,–,–,–
COc1ccc(/C=N/NC(=O)c2[nH]nc3c2CCc2ccccc2-3)cc1OC,–,–,–,45.8
CCCN(CCC)CCCNC(=O)CNC(=O)Cn1ccc2ccccc2c1=O,–,–,–,–
O=C(Nc1cccc2ncccc12)c1ccc(N2CCCCC2)c([N+](=O)[O-])c1,–,–,–,32
Cc1[nH]n(-c2ccccc2)c(=O)c1/C=N/NC(=O)C1COc2ccccc2O1 (configuration not stated),–,–,–,35.6
O=C(NC1CC1)c1ccc2cncc(-c3cc4ccccc4o3)c2n1,–,–,–,50
O=C(Nc1ccc2c(c1)OCCO2)c1ccccc1Br,–,–,–,37
Cc1cc(F)ccc1NC(=O)CSc1ccsc1[N+](=O)[O-],–,–,–,–
COc1ccc2cc(-c3nc4ccccc4[nH]3)c(=Nc3ccc(C(N)=O)cc3)oc2c1,–,–,–,66
CC(=O)Nc1ccc(OCC(=O)Nc2cccc(Oc3ccccc3)c2)cc1,–,–,–,36
CC(C)C(=O)Nc1ccc(C(=O)NNC(=O)COc2ccc(-c3ccccc3)cc2)cc1,–,–,–,–
COc1cc(/C=N\NC(=O)COc2cc(C)ccc2C(C)C)cc(OC)c1O,–,–,–,36
COc1cccc2cc(C(=O)Nc3ccccc3I)c(=O)oc12,–,–,–,–
Cc1ccc(OCCN2CCNCC2)c([N+](=O)[O-])c1,–,–,–,–
CCOC(=O)c1ccc(COC(=O)c2ccccc2NC)cc1,–,–,2.2,–
CCc1c(C(=O)NC2CCCc3ccccc32)[nH]c(C)c1C(C)=O (configuration not stated),–,–,–,37.4
SMILES,GPR151 ag,MITF primary,FBW7 act,TEAD-YAP inh
O=S(=O)(Nc1ccc(O)c(Br)c1)c1ccc(F)cc1,–,–,–,–
CCS(=O)(=O)N1CCN(Cc2nc(-c3ccc(Cl)cc3)cs2)CC1,–,–,–,33
CCSc1sc(CC)cc1C1C(C(=O)Nc2cccc(C)n2)=C(C)NC2=C1C(=O)CCC2 (configuration not stated),–,–,–,–
Nc1nc(Nc2ccc(Oc3ccccc3)cc2)cc(-c2ccccc2)n1,–,–,–,44
COc1cccc(OCC(=O)Oc2coc(CSc3nccc(C)n3)cc2=O)c1,–,–,–,–
Cc1sc2ncnc(NCCC3=CCCCC3)c2c1C,–,–,–,44.4
CC(Sc1nnc(-c2ccc3c(c2)OCO3)o1)C(N)=O (configuration not stated),–,–,–,37.0
CCOc1ccc2[nH]cc(S(=O)(=O)c3ccccc3)c(=O)c2c1,–,–,–,–
COc1cc2c(cc1OC)C(COc1ccccc1OC)N(C(=O)c1cc(Cl)ccc1[N+](=O)[O-])CC2 (configuration not stated),–,–,–,–
CCOC(=O)C1=C(C)N=c2s/c(=C\c3cn(-c4ccccc4)nc3-c3ccccc3)c(=O)n2C1c1ccc(OC(C)=O)cc1 (configuration not stated),–,–,–,–
Cc1ccc(NC(=O)CSc2nc3ncccc3[nH]2)c(Cl)c1,–,–,–,–
C=CCN=C1NN=C(c2cc(C)n(CC=C)c2C)CS1,–,–,–,89
CCOc1ccc2nc(N3CCCCC3)sc2c1,–,–,–,53
Cc1cc(-n2c(/C=C/c3cccc4ccccc34)nc3ccccc3c2=O)ccc1Br,–,–,–,–
CCOC(=O)c1c(NC(=O)c2ccc(NCCCO)c([N+](=O)[O-])c2)sc2c1CCCC2,–,–,–,–
Cc1cc(N/C=C\C(=O)c2cccs2)no1,–,–,–,–
CS(=O)(=O)N1CCN(Cc2ccccc2Cl)CC1,–,–,–,–
NC(=O)c1ccc(Cl)c(NC(=O)/C=C\C(=O)O)c1,–,–,–,–
CCCS(=O)(=O)c1ncc(Cl)c(C(=O)Nc2ccc(OC)cc2)n1,–,–,–,34
CC(=O)Nc1ccc(Nc2nc(Nc3ncccn3)nc3c2ncn3-c2ccsc2)cc1,–,–,–,50
COCCOC(=O)c1[nH]c2c(c1C)C(=O)CC(c1cc(OC)ccc1OC)C2 (configuration not stated),–,–,–,44
Cc1cncc2cccc(NC3CCCN(C(=O)C(O)c4ccc(F)cc4)C3)c12 (configuration not stated),–,–,–,45.1
CCCN(CCC)S(=O)(=O)c1ccc(C(=O)Nc2nc3c(ccc4ccccc43)s2)cc1,–,–,–,–
CCn1c(=N)c(C(=O)NCCOC)cc2c(=O)n3cccc(C)c3nc21,–,–,–,–
O=C(c1ccc2cncc(-c3ccccc3)c2n1)N1CCC(O)CC1,–,–,–,51
SMILES,GPR151 ag,MITF primary,FBW7 act,TEAD-YAP inh
CCC1CCCCN1C(=O)CSc1nc2ccccc2c(=O)n1CCC(=O)N1CCN(c2ccccc2)CC1 (configuration not stated),–,–,–,–
Cc1nc2sccn2c1CN1CCc2ccc(NC(=O)C3CCCO3)cc2C1 (configuration not stated),–,–,–,37
Cc1cc(/C=N/NC(=O)c2cccc(N(C)C)c2)c(C)n1-c1cc(C(=O)O)cc(C(=O)O)c1,–,52,–,–
O=C(CCl)N(C1CC1)C1CCS(=O)(=O)C1 (configuration not stated),–,–,–,54.2
CC(=O)NC1CC(C)(C)NC(C)(C)C1NC(C)=O (configuration not stated),–,–,–,–
Cc1ccc(-c2ncn(-c3ccc(Nc4nccc(-c5ccc(Cl)nc5)n4)cc3)n2)cn1,–,–,–,–
CCC(=O)Oc1ccc2c(c1)O/C(=C\c1cccc(OC)c1)C2=O,–,–,–,87
CCCCC(CC)CNC(=O)c1ccc2c(c1)NC(=O)c1ccccc1N2 (configuration not stated),–,–,–,–
CC(C)(C)C(=O)N1CCN(Cc2nc3sc4c(c3c(=O)[nH]2)CCCC4)CC1,–,–,–,–
O=C(CN1C(=O)[C@@H]2CCCN2C(=O)c2ccccc21)Nc1ccccc1F,–,–,–,–
CCOc1cc(Br)c(/C=C2/NC(=O)NC2=O)cc1OCC,–,–,–,44
Cc1cccc(C)c1OCCNC(C)(C)C,–,–,–,–
CCCSc1nc2c(c(=O)n1-c1ccccc1C)C1(CCCC1)Cc1ccccc1-2,–,–,–,–
COC(=O)CN1C(=S)N(C)C(=O)/C1=C/c1cc(OC)c(O)c(OC)c1,–,–,–,46

# Source: PubChem (The Scripps Research Institute Molecular Screening Center)
